Source: PubChem BioAssay
Compounds with a hit are over-represented: about 5.7% of the library has one in this group of screens.
RORgamma inh = blocks mouse ROR gamma transcriptional activity | P51450 | Drosophila S2 Gal4-RORgamma UAS-luciferase reporter, 20 h | Potency, µM (titrated, usually from 53.6 µM), inactives show at the highest dose activity change, negative = inhibition, most hits filed as inhibitors | hit rate 5.4% among 310,000; also: nearly all actives have a fitted effect of over 60% in size
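Drosophila Schneider cells stably carrying a metallothionein-driven Gal4 DBD–ROR gamma fusion and a UAS-Photinus luciferase reporter were exposed to compound for 1 hr, then induced with copper sulfate (700 uM final) for 20 hr at ambient temperature before luminescence reading.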
B2AR arrestin = recruits beta-arrestin to the human beta2-adrenergic receptor. beta-arrestin recruitment to beta2AR, cell-based reporter. AID 492947. hit rate 0.02% among 330,000. P07550. Potency, µM (highest dose often 46.1 µM), inactives show at the highest dose activation, most hits filed as activators;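 also: 0% = DMSO controls and full agonism = EC100 isoproterenol or metaproterenol; nearly all actives have a fitted effect of over 65% in size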
VP16 counter = counter-screen for ROR gamma inhibitors: Gal4-VP16 reporter | Drosophila S2 Gal4-VP16 UAS-luciferase, luminescence, 20 h | Potency, µM (doses to about 53.6 µM), without a hit: at the highest dose activity, negative = inhibition, hits mostly inhibitors | hit rate 3.5% among 310,000;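 also: Gal4-VP16 expression switched on by copper sulfate through the metallothionein promoter; nearly all actives have a fitted effect of over 50% in size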
NPSR antag = blocks cAMP signaling of the human neuropeptide S receptor; Potency, µM (top dose mostly 38.3 µM), for inactives: at the highest dose activity change, negative = inhibition, hits mostly inhibitors; CHO-NPSR cells, cAMP TR-FRET, antagonist mode; hit rate 1% among 220,000; AID 1461; also: nearly all actives have a fitted effect of over 50% in size
Target sequence (Q6W5P4 whole entry, looked up): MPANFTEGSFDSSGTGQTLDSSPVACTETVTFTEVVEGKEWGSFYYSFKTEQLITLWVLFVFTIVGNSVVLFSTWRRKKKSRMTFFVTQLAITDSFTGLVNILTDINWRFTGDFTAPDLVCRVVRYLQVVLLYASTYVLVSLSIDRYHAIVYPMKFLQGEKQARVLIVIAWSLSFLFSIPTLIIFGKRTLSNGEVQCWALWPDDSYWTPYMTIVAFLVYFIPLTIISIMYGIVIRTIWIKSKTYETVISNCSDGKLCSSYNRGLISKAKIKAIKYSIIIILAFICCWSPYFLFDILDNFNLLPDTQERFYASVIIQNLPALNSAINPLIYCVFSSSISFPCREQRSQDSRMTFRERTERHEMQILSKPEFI
An asterisk follows results filed as active; ? = inconclusive; . = no result shown; [ ] = another dose, or the depositor's remark. Calls follow the shape of the dose curve; as a rule, active = well fitted curve in the direction sought with a large enough effect; inconclusive = small, poorly fitted or top-dose-only effect, or another doubt; inactive = no such curve, though single readings can be large; an effect the other way counts as inactive or inconclusive. Unless noted, % is scaled to controls: 0 for no effect and ±100 for the full control effect; potency is read from the fitted curve at half-maximal effect.

SMILES	RORgamma inh	B2AR arrestin	VP16 counter	NPSR antag
CCCCCc1cc(=O)oc2c(C(CCN3CCCC(C)C3)c3cc(OC)c(OC)c(OC)c3)c(OC)cc(OC)c12 (stereo unspecified)	-8%	0%	-11%	6.3µM*
CCSc1nnc(NC(=O)c2ccccn2)s1	2µM*	?	3.2µM*	-26%[46.1 µM]
CCOC(=O)C1=C(COC(=O)/C=C/c2cc(OC)c(OC)c(OC)c2)NC(=O)NC1C (stereo unspecified)	?	0%	?	.
CN(C)c1ncc2ncc(=O)n(Cc3cccs3)c2n1	?	.	-6%	.
CC1Nc2ccc(C(=O)NC3CCCCC3)cc2NC1=O (stereo unspecified)	?	0%	3%	.
CCOC(=O)c1cnc(-n2cc(C)cn2)nc1Nc1ccccc1OCC	1.8µM*	0%	-10%	?
Oc1ccc(N=Nc2ccccc2C(F)(F)F)c2cccnc12	3.5µM*	0%	3.5µM*	.
Cc1cccnc1N(C(=O)Nc1cccc(Cl)c1)C1=NCC(C)(C)S1	11µM*	-1%	-25%	-7%
CN(C)c1ccc(N/C=C/C(=O)c2ccccc2)cc1	5.6µM*	1%	10µM*	?
COC(=O)C1C2CC3c4[nH]c5cc(OC)ccc5c4CCN3CC2CC(OC(=O)c2cc(OC)c(OC)c(OC)c2)C1OC (stereo unspecified)	-23%	.	-30%	.
COc1cc(CNCc2ccccn2)ccc1OCc1ccc(Cl)cc1	-17%	0%	-19%	16%
N/N=C(/Cc1nc2ccccc2[nH]1)c1ccc([N+](=O)[O-])cc1	14µM*	0%	?	-6%
O=C(Nc1cccc(Cl)c1Cl)C1CCCO1 (stereo unspecified)	2%	0%	5%	.
O=C(N/N=C/c1ccc(O)cc1)c1ccc(NC(=O)c2ccccc2Br)cc1	-33%	0%	-24%	?
O=C(Nc1ccc(S(=O)(=O)N2CCOCC2)cc1)c1ccc(S(=O)(=O)N2CCOCC2)cc1	10%	-1%	-8%	.
COc1ccccc1C(=O)NC(=S)N1CCCc2ccccc21	7.9µM*	0%	?	-26%[46.1 µM]
Nc1nc2ccccc2n1CCOc1ccc(Br)cc1	.	0%	.	.
COC(=O)[C@@]1(Cc2ccccc2)[C@H]2c3cc(C(=O)N4CCCC4)n(Cc4ccccn4)c3C[C@H]2CN1C(=O)c1ccccc1	-17%	.	17%	.
N#CC(C#N)=NNc1ccc(S(=O)(=O)N2CCCCC2)cc1	?	-1%	22µM*	-40%
O=C1S/C(=C\c2ccc(N3CCOCC3)o2)C(=O)N1Cc1ccc(F)cc1	?	-1%	7.1µM*	?
C[C@@H]1C(=O)NC2=Nc3cccc(Cl)c3CN21	-1%	.	-1%	2%[46.1 µM]
Nc1nc2ccccc2n1/N=C/c1ccc(-c2ccccc2)o1	7.9µM*	0%	?	-16%[46.1 µM]
O=C(c1ccncc1)N1CCN(S(=O)(=O)c2ccc(F)cc2)CC1	-18%	0%	-12%	.
CCC(C)c1ccc(O)c(NC(=S)NC(=O)c2cccnc2)c1 (stereo unspecified)	0.56µM*	-1%	1.3µM*	-9%
CCCCCC#CC[C@@H](O)/C=C/C=C/C=C\[C@@H](O)CCCC(=O)O	9%	.	5%	.
SMILES	RORgamma inh	B2AR arrestin	VP16 counter	NPSR antag
COc1ccc(OC)c2c1C(=O)C(Cl)=C(Cl)C2=O	5µM*	3%	5µM*	6.3µM*
CCN(CC(=O)Nc1cc(OC)ccc1OC)Cc1nc2ccccc2c(=O)[nH]1	20µM*	0%	-7%	-6%
COCCNC(=O)CSc1nc2ccc(N3CCOCC3)cc2c(=O)n1Cc1ccc(OC)cc1	10µM*	0%	14µM*	-23%[46.1 µM]
Cn1c(-c2ccccc2)cnc1SCC(=O)N1CCCc2ccccc21	?	-1%	?	-9%
Nc1nonc1-n1nnc(C(=O)N/N=C/c2c(Cl)cccc2Cl)c1CSC1=NCCS1	1%	0%	9%	-20%
COc1cc(C(=O)NCC(=O)NCC(c2ccco2)N2CCCCC2)cc(OC)c1OC (stereo unspecified)	.	0%	.	.
COc1ccc(-n2nc(C(=O)c3cccs3)cc(-c3nc4ccccc4[nH]3)c2=N)cc1	3.2µM*	0%	3.5µM*	-10%[46.1 µM]
COCCN(Cc1cc2cc3c(cc2nc1Cl)OCO3)C(=O)c1ccc(C)cc1	1.6µM*	3%	?	24%
Cc1cccc(C(=O)N=c2sccn2C)c1[N+](=O)[O-]	-20%	0%	22%	.
CC(C)(C)c1ccc(C(=O)N/N=C/c2ccc(OCCCF)cc2)cc1	-40%	0%	-8%	-7%
CCOC(=O)c1cc(C#N)c(Nc2ccccc2OC)nc1C(F)(F)F	-13%	-1%	-1%	15%
CCn1c(-c2ccc3ncccc3c2)n[nH]c1=S	11µM*	-1%	?	-2%[46.1 µM]
Cc1ccc(-c2nc(Nc3ccc(O)cc3)c3ccccc3n2)cc1	-13%	0%	1%	.
O=c1c(CN2CCN(c3ccccn3)CC2)coc2ccccc12	4%	-1%	-11%	0%
CC(=O)N(/N=C1\Sc2ccccc2C1=O)c1cccc(C)c1	7.1µM*	4%	?	-17%[46.1 µM]
CCCOC(=O)c1cccc(NC(=O)c2cccnc2)c1	27%	0%	0%	-9%[46.1 µM]
O=C(NC(=S)NCCc1ccccn1)c1ccco1	?	0%	12%	2%
COc1ccc(NC(=O)CCC(=O)N/N=C/c2cn(C)nc2C)cc1	15%	-1%	2%	19%
O=C(Nc1ccccc1)Nc1cnccn1	18%	4%	-4%	.
COC(=O)CN1C(=O)[C@@H]2[C@H](C1=O)[C@@H]1CC(C(=O)OC)=C[C@@H](C(=O)OC)C3C1=C(C(=O)C31CCCCC1)[C@@H]2C (stereo partly specified)	36%	.	-25%	.
Cc1ccc(O)c(C(=O)CC(=O)c2ccc(Cl)cc2)c1	3.5µM*	0%	5µM*	.
CCOC(=O)c1ccc(-n2nc(C)cc2C)cc1	2%	-1%	5%	-16%
Cc1oc(=O)c(NC(=O)c2cccc(Cl)c2)cc1C(=O)c1ccccc1	4.5µM*	0%	5µM*	7.9µM*
O=c1c2ccccc2nnn1CSc1nc2ccccc2c(=O)n1Cc1ccco1	2.5µM*	0%	?	?
Cc1c(C(=O)Nc2cccc(F)c2)cnn1-c1ccccc1	?	1%	?	.
COc1ccc(/C=N/NC(N)=S)cc1	11µM*	0%	?	10%
O=C(c1ccc2c(=O)n(Cc3ccc(Cl)cc3)c(=S)[nH]c2c1)N1CCOCC1	4µM*	0%	7.1µM*	.
Cc1ccc(NN2C(=O)C=C(c3ccc(Cl)cc3)C2=O)cc1	7.1µM*	0%	8.9µM*	7.9µM*
O=C(CCc1ccccc1)NC(=S)Nc1ccc(S(=O)(=O)N2CCOCC2)cc1	22µM*	-1%	-20%	-15%
CSc1nc(-c2ccccc2)[nH]c(=S)c1C(C)=O	6.3µM*	0%	?	-8%[46.1 µM]
